Data on 21 molecules can be found in PubChem BioAssay (NCI).

A short description of assay [1]: NCI Yeast Anticancer Drug Screen. Data for the rad50 strain (AID 155).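 Further: 0% = growth of vehicle-only cultures of the same strain.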 Particulars: S. cerevisiae rad50 strain growth inhibition; at 50.0 µM; active compounds read high. Summed up:
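DNA repair mutant yeast, compound exposure, growth read-out; inhibition is taken relative to vehicle.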

Assay [2] can be described thus: NCI Yeast Anticancer Drug Screen. Data for the mec2-1 strain (AID 157). Particulars: S. cerevisiae mec2-1 strain, at 50.0 µM, active compounds read high. An outline of the steps:
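Readout is yeast growth inhibition, normalised to vehicle-treated controls, in the mec2-1 strain exposed to compound.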

Assay [3] can be described thus: NCI Yeast Anticancer Drug Screen. Data for the sgs1 mgt1 strain (AID 161).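 Further: 0% = growth of cultures given vehicle only.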 The following applies: S. cerevisiae sgs1 mgt1 strain, at 50.0 µM, active compounds read high. An outline of the steps: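 Yeast cells carrying a defined DNA-repair defect were exposed to test compounds. Growth inhibition was measured relative to vehicle-treated controls.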
Assay [4] is described as follows: NCI Yeast Anticancer Drug Screen. Data for the cln2 rad14 strain (AID 165).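 Further: 0% = growth equal to vehicle treated cultures.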 The following applies: S. cerevisiae cln2 rad14 strain, at 50.0 µM, active compounds read high. An outline of the steps: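 Relative to vehicle controls, growth inhibition of compound-treated cln2 rad14 yeast was recorded.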
Assay [5] in a line: NCI Yeast Anticancer Drug Screen. Data for the bub3 strain (AID 167). The following applies: S. cerevisiae bub3 mutant strain, at 50.0 µM, active compounds read high. Summed up: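 In this screen, a yeast mutant lacking normal mitotic checkpoint function is challenged with compound. Relative growth versus vehicle gives the inhibition value.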
A short description of assay [6]: NCI Yeast Anticancer Drug Screen. Data for the mlh1 rad18 strain (AID 175). The following applies: S. cerevisiae mlh1 rad18 strain growth inhibition; at 50.0 µM; active compounds read high. Summed up:
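Test agents were incubated with a yeast strain of defined genotype (DNA damage repair defect). Inhibition of growth was derived by comparison with vehicle-exposed cultures.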

Structures are written as SMILES. About 79,000 compounds went through this panel and 15% of them were active in at least one assay; those are over-represented in the sample as a whole. A number with no mark means an inactive call. Active and inactive are the calls of the source. No stated cut-off is given here; in the data, active means growth inhibition above about 70%; inactive means the rest.

Regarding `O=[N+]([O-])c1ccc(/C=C/c2ccc([N+](=O)[O-])cc2S(=O)(=O)O)c(S(=O)(=O)O)c1`, the growth inhibition was 25.8% in assay [1]; -9.6% in assay [2]; 30.8% in assay [3]; 5.45% in assay [4]; 32.9% in assay [5]; 32% in assay [6].
In the case of `O=c1[nH]c(=O)n(C2CC(O)C(CO)O2)cc1NN=NCCCc1ccccc1` (stereo unspecified), the growth inhibition in assay [1] is -21.8%; in assay [2], -12.4%; in assay [3], -8.5%; in assay [4], 10.8%; in assay [5], -11.3%; in assay [6], -32.5%.
Consider `CC1=C(C(=O)NCc2ccccc2)C(c2ccc(Cl)c(Cl)c2)C(C(=O)NCc2ccccc2)=C(C)N1`, for which the growth inhibition was -10.9% in assay [1]; 12.2% in assay [2]; -21.1% in assay [3]; 21.2% in assay [4]; -12.4% in assay [5]; -18.9% in assay [6].
In the case of `C[N+](C)(C)C(Cc1c[nH]c(=S)[nH]1)C(=O)O` (stereo unspecified), the growth inhibition in assay [1] was -14.9%; in assay [2] it was -44.4%; in assay [3], -31.1%; in assay [4], 9.45%; in assay [5] it was -8.4%; in assay [6] it was -20.4%.
In the case of `CC(C)(CC(=O)Nc1ccccc1)C(=O)O`, the growth inhibition is -11.8% in assay [1]; -7.05% in assay [2]; -19.4% in assay [3]; -12.1% in assay [4]; -56.9% in assay [5]; -0.4% in assay [6].
For `Cc1ccc(CNC2=C(Cl)C(=O)c3ccccc3C2=O)cc1C`, the growth inhibition in assay [1] was 96.9% (active); in assay [2], 98.2% (active); in assay [3], 97.2% (active); in assay [4], 97.2% (active); in assay [5] it was 98% (active); in assay [6], 97.2% (active).
For `CC1CC=CCC1(C(=O)O)C(=O)O` (stereo unspecified), the growth inhibition is 0.6% in assay [1]; 10.1% in assay [2]; -10.2% in assay [3]; -2.05% in assay [4]; -21.6% in assay [5]; -24.1% in assay [6].
Regarding `CNCc1ccccc1[N+](=O)[O-]`, the growth inhibition is 6.75% in assay [1]; -3.95% in assay [2]; -3.9% in assay [3]; -9.95% in assay [4]; 3.7% in assay [5]; -0.3% in assay [6].
As to `CSCCNC(=O)CS(=O)(=O)c1ccc(C)cc1`, the growth inhibition is 3.35% in assay [1]; -11.4% in assay [2]; 5.25% in assay [3]; 20.2% in assay [4]; 7.95% in assay [5]; 17.4% in assay [6].
Consider `ClCc1ccc(CCc2ccc(CCl)cc2)cc1`, for which the growth inhibition was 17.9% in assay [1]; -17.9% in assay [2]; 22.6% in assay [3]; -44.9% in assay [4]; 16.3% in assay [5]; 8.15% in assay [6].
Consider `Cc1ccc(S(=O)(=O)Oc2c(Cl)c(Cl)c(Cl)c(Cl)c2Cl)cc1`, for which the growth inhibition was -9.5% in assay [1]; -10.1% in assay [2]; 2.2% in assay [3]; -15.3% in assay [4]; 9.5% in assay [5]; 5% in assay [6].
Turning to `N#Cc1ccc(OC(=O)Nc2ccccc2Cl)cc1`, the growth inhibition in assay [1] is 0.5%; in assay [2] it was -8.6%; in assay [3], 21.4%; in assay [4], 26.4%; in assay [5], 15.4%; in assay [6], 13.8%.
`O=S(=O)(O)CCCCCO`: the growth inhibition is -6.45% in assay [1]; -18.7% in assay [2]; -15.7% in assay [3]; -46.8% in assay [4]; -2.85% in assay [5]; -9.95% in assay [6].
Consider `CCOC(=O)C/C(C)=N\NC(N)=O`, for which the growth inhibition is 38.2% in assay [1]; 42.5% in assay [2]; 44.8% in assay [3]; 18.2% in assay [4]; 26.1% in assay [5]; 42.8% in assay [6].
In the case of `CC(CC[C@@]1(C)C(=O)CCC2O[C@]21C)[C@H]1C[C@@H](c2ccoc2)OC1=O` (stereo partly specified), the growth inhibition in assay [1] was 9.05%; in assay [2] it was -31.8%; in assay [3], -5.4%; in assay [4], -15.8%; in assay [5], -4.8%; in assay [6], -70.9%.
As for `O=C1NC(N2CCCC(CO)C2)=N/C1=C\c1ccc(O)cc1` (stereo unspecified), the growth inhibition in assay [1] was 13.1%; in assay [2], 2.05%; in assay [3] it was -15.3%; in assay [4], 33.4%; in assay [5], -9.6%; in assay [6], -31.6%.
As for `COc1cc(OC)c(-c2oc3ccccc3c(=O)c2O)c(OC)c1`, the growth inhibition was -9.5% in assay [1]; 12.7% in assay [2]; 2.4% in assay [3]; -13.2% in assay [4]; 4.65% in assay [5]; -5.45% in assay [6].
Turning to `CC(=O)OCCCC1CO1` (stereo unspecified), the growth inhibition in assay [1] is 14.9%; in assay [2], -13.7%; in assay [3], -1.4%; in assay [4], 3.15%; in assay [5], -14.2%; in assay [6] it was 10.6%.
Regarding `CCC(CCC(C)C)(SCC(N)=O)C(=O)O` (stereo unspecified), the growth inhibition in assay [1] was -4.75%; in assay [2], -5.15%; in assay [3], -26%; in assay [4], -39.3%; in assay [5], 0.2%; in assay [6], -38%.
Consider `Cc1cc(C)c(C)c(CC(C)(CI)CI)c1C`, for which the growth inhibition in assay [1] is 20.3%; in assay [2], -13.2%; in assay [3], -4.7%; in assay [4], 0.65%; in assay [5], -8.05%; in assay [6], -3.6%.
Take `C[N+]1(C)C/C(=C\c2ccncc2)C(=O)/C(=C/c2ccncc2)C1`: the growth inhibition was 0.3% in assay [1]; -2.45% in assay [2]; 14.3% in assay [3]; 5.3% in assay [4]; 1.1% in assay [5]; -10.2% in assay [6].
